Laboratory results published in PubChem BioAssay.
Calls of active or inactive are those of the source.

Columns and labels:
[1] = small molecules captured by biotinylated probe aFSTL3 – biochemical, small-molecule microarray, fluorescence 635/667, stem cell growth factor project, primary screen (AID 1064); settings: higher = more signal;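 further: measures binding of the biotinylated anti-FSTL3 antibody to printed compounds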
[2] = binders from COS7 lysate, DM2A8 probe, primary screen, torsin A project, cell lysate, small-molecule microarray, fluorescence 635/667 (AID 1065); settings: higher = more signal, COS7 lysate expressing mutant human TOR1A
[3] = small molecules captured by biotinylated probe aFGF2 – biochemical, small-molecule microarray, fluorescence 635/667, stem cell growth factor project, primary screen (AID 1067); settings: higher = more signal;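 further: measures binding of biotinylated aFGF2 protein to printed compounds on slides; z-score merges feature fluorescence and signal-to-noise across triplicate slides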
[4] = small molecules captured by biotinylated probe aFGF10 – biochemical, small-molecule microarray, fluorescence 635/667, stem cell growth factor project, primary screen (AID 1071); settings: higher = more signal;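 further: score merges 667 nm spot intensity and signal to noise from triplicate slides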
[5] = biological target: Neurogenic locus notch homolog protein 2 (Homo sapiens) (UniProt Q04721); assay: small molecules binding Notch2 protein – biochemical, small-molecule microarray, 635 nm fluorescence, stem cell growth factors, primary screen (AID 1073); settings: higher = more signal
[6] = biological target: Pro-neuregulin-1, membrane-bound isoform (Homo sapiens) (UniProt Q02297); assay: small molecules binding neuregulin-1 protein – biochemical, small-molecule microarray, fluorescence 635/667, psychiatric disease protein project, primary screen (AID 1075); settings: NRG1 binding, 635 nm fluorescence, higher = more signal;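 further: score combines 667 nm spot fluorescence with signal to noise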
[7] = system: Neuregulin-1 EGF-like domain; assay: small molecules binding NRG1 EGF domain – biochemical, small-molecule microarray, 635 nm fluorescence, primary screen (AID 1081); settings: higher = more signal;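 further: binding of the protein to compounds printed on small-molecule microarray slides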
[8] = FRG1 expression reporter modulators in myotubes – cell-based, C2C12 myotubes, firefly/Renilla luciferase, luminescence, FRG1 inhibition for FSHD, primary screen (AID 1084); settings: FRG1 promoter luciferase, higher = more signal, called active from +8 up or from −8 down
[9] = small molecules captured by biotinylated probe aFST – biochemical, small-molecule microarray, fluorescence 635/667, stem cell growth factor project, primary screen (AID 1086); settings: higher = more signal;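 further: score merges 667 nm fluorescence with signal-to-noise of each printed compound spot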
[10] = binders of probe aHhip on microarray, primary screen, stem cell growth factor project, biochemical, small-molecule microarray, fluorescence 635/667 (AID 1087); settings: higher = more signal;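 further: score merges spot fluorescence at 667nm with spot signal to noise ratio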
[11] = system: PRMT1 (protein arginine N-methyltransferase 1); assay: small molecules binding arginine methyltransferase PRMT1 – biochemical, small-molecule microarray, 635 nm fluorescence, primary screen (AID 1088); settings: higher = more signal;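 further: binding of Prmt1 protein to compounds spotted on small-molecule microarray slides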
[12] = growth effects on S. cerevisiae YJM789 – YJM789 clinical isolate, OD600, 24 h, basal, primary screen (AID 1089); settings: higher = more signal, called active from +8 up or from −8 down;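 further: growth of clinical yeast isolate S. cerevisiae YJM 789 seeded 1000 cells per well; test concentration not given here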
[13] = S. pombe growth modifiers, basal conditions – strain 972, OD600, 24 h, no modulator, primary screen (AID 1090);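 further: basal condition with compound alone and no growth modifier present; test concentration not given here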; settings: S. pombe 972 growth, higher = more signal, called active from +8 up or from −8 down
[14] = budding yeast growth modifiers under rapamycin – strain BY4716, OD600, 96 h, primary screen (AID 1091); further: test concentration not given here; settings: S. cerevisiae BY4716 + rapamycin, higher = more signal, called active from +8 up or from −8 down
[15] = biological target: Torsin-1A-interacting protein 2 (Homo sapiens) (UniProt Q8NFQ8); assay: small molecules binding lysate-expressed LULL1 – cell lysate, human LULL1 lysate, 635/667 nm fluorescence, primary screen (AID 1092); settings: small-molecule microarray, hLULL1 lysate binding, 635 nm fluorescence; higher = more signal;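 further: probe is lysate of COS7 cells overexpressing human LULL1; score merges per-feature 667 nm fluorescence with signal-to-noise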
[16] = optical density change of DRC41 E. coli – strain DRC41, OD650, 24 h, E. coli filamentation project, primary screen (AID 1093);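 further: MC1000 strain lacking acrAB efflux and sulA so SOS filamentation is blocked; test concentration not given here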; settings: E. coli DRC41 growth, higher = more signal, called active from +8 up or from −8 down
[17] = probe aLefty2 binding to arrayed compounds – biochemical, biotinylated probe, 635/667 nm fluorescence, primary screen (AID 1094); settings: small-molecule microarray, higher = more signal;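 further: score merges spot fluorescence near 667 nm with spot signal-to-noise ratio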
[18] = system: Noggin (protein binding on small-molecule microarray); assay: small molecules binding Noggin protein – biochemical, 635/667 nm fluorescence, primary screen (AID 1095); settings: 635 nm fluorescence, higher = more signal;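 further: score merges 667 nm feature fluorescence with signal to noise over triplicate slides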
[19] = biological target: Neurogenic locus notch homolog protein 3 (Homo sapiens) (UniProt Q9UM47); assay: small molecules binding NOTCH3 protein – biochemical, 635/667 nm fluorescence, primary screen (AID 1096); settings: small-molecule microarray, 635 nm fluorescence, higher = more signal
[20] = probe aEGFR binding to arrayed compounds – biochemical, biotinylated probe, 635/667 nm fluorescence, primary screen (AID 1097); settings: small-molecule microarray, higher = more signal;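 further: probe is a biotinylated anti-EGFR antibody binding compounds printed on slides; score combines fluorescence near 667 nm and signal to noise of each spot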

Chain of Neurogenic locus notch homolog protein 2 (Homo sapiens) (Q04721 whole entry, looked up, canonical isoform): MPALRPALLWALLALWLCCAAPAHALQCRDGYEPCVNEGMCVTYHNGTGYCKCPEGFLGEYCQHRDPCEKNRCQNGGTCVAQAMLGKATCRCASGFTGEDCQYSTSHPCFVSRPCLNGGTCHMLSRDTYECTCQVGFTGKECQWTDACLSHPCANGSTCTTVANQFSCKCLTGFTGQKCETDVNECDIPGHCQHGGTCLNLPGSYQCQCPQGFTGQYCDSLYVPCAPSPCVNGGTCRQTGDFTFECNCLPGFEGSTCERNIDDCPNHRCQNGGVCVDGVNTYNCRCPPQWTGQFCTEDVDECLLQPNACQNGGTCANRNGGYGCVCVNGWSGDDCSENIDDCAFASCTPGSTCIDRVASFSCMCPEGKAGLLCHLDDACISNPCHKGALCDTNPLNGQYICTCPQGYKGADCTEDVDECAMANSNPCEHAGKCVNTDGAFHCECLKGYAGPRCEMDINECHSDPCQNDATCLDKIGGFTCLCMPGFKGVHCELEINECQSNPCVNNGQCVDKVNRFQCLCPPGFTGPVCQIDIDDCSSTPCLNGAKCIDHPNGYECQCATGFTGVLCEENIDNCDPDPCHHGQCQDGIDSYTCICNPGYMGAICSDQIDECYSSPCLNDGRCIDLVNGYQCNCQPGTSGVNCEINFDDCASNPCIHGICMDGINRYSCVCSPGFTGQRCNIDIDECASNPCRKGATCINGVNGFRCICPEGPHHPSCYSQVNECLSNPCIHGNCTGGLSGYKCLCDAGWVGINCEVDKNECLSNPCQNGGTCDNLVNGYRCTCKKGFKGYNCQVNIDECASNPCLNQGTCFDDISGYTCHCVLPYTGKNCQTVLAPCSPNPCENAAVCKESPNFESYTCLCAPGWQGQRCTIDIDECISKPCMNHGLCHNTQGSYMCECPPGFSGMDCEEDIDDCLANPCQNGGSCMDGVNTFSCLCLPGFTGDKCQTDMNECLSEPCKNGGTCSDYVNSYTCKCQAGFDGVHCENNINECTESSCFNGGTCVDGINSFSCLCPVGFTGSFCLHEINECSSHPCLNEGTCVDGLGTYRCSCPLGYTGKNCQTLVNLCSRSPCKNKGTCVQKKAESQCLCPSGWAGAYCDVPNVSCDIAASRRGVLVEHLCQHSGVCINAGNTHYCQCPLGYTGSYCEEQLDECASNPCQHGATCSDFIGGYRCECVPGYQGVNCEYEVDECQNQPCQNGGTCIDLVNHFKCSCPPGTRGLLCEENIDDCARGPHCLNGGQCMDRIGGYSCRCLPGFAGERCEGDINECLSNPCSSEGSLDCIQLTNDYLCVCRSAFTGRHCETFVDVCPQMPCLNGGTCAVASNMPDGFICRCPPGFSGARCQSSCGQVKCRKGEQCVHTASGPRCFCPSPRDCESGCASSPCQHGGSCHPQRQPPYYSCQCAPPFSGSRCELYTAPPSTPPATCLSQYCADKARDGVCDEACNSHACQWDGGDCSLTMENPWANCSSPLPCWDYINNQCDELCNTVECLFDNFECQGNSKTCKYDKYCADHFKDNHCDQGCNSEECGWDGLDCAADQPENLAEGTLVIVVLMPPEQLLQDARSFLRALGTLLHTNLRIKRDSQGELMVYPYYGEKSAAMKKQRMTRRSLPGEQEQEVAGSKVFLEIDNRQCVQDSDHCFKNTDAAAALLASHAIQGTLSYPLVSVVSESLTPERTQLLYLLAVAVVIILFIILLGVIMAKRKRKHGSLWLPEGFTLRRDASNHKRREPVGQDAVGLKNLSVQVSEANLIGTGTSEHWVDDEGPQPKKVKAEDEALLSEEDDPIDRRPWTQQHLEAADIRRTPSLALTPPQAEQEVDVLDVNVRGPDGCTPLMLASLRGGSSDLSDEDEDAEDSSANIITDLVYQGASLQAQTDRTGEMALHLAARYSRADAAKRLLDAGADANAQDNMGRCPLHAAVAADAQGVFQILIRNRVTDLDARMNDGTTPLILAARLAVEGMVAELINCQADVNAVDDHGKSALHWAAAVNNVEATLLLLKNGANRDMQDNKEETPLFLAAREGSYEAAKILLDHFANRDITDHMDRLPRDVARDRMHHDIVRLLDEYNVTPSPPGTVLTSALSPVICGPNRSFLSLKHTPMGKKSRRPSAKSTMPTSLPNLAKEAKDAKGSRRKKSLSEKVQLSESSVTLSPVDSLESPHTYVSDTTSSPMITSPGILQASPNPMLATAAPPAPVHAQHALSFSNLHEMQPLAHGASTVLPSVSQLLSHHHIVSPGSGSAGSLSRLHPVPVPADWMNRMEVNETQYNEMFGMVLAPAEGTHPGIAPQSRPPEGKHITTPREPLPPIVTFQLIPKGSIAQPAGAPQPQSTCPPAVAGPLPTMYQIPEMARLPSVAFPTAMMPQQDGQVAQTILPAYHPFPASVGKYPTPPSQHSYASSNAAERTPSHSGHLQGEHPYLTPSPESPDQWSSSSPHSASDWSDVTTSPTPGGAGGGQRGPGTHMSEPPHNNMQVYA
Chain of Neurogenic locus notch homolog protein 3 (Homo sapiens) (Q9UM47 whole entry, looked up): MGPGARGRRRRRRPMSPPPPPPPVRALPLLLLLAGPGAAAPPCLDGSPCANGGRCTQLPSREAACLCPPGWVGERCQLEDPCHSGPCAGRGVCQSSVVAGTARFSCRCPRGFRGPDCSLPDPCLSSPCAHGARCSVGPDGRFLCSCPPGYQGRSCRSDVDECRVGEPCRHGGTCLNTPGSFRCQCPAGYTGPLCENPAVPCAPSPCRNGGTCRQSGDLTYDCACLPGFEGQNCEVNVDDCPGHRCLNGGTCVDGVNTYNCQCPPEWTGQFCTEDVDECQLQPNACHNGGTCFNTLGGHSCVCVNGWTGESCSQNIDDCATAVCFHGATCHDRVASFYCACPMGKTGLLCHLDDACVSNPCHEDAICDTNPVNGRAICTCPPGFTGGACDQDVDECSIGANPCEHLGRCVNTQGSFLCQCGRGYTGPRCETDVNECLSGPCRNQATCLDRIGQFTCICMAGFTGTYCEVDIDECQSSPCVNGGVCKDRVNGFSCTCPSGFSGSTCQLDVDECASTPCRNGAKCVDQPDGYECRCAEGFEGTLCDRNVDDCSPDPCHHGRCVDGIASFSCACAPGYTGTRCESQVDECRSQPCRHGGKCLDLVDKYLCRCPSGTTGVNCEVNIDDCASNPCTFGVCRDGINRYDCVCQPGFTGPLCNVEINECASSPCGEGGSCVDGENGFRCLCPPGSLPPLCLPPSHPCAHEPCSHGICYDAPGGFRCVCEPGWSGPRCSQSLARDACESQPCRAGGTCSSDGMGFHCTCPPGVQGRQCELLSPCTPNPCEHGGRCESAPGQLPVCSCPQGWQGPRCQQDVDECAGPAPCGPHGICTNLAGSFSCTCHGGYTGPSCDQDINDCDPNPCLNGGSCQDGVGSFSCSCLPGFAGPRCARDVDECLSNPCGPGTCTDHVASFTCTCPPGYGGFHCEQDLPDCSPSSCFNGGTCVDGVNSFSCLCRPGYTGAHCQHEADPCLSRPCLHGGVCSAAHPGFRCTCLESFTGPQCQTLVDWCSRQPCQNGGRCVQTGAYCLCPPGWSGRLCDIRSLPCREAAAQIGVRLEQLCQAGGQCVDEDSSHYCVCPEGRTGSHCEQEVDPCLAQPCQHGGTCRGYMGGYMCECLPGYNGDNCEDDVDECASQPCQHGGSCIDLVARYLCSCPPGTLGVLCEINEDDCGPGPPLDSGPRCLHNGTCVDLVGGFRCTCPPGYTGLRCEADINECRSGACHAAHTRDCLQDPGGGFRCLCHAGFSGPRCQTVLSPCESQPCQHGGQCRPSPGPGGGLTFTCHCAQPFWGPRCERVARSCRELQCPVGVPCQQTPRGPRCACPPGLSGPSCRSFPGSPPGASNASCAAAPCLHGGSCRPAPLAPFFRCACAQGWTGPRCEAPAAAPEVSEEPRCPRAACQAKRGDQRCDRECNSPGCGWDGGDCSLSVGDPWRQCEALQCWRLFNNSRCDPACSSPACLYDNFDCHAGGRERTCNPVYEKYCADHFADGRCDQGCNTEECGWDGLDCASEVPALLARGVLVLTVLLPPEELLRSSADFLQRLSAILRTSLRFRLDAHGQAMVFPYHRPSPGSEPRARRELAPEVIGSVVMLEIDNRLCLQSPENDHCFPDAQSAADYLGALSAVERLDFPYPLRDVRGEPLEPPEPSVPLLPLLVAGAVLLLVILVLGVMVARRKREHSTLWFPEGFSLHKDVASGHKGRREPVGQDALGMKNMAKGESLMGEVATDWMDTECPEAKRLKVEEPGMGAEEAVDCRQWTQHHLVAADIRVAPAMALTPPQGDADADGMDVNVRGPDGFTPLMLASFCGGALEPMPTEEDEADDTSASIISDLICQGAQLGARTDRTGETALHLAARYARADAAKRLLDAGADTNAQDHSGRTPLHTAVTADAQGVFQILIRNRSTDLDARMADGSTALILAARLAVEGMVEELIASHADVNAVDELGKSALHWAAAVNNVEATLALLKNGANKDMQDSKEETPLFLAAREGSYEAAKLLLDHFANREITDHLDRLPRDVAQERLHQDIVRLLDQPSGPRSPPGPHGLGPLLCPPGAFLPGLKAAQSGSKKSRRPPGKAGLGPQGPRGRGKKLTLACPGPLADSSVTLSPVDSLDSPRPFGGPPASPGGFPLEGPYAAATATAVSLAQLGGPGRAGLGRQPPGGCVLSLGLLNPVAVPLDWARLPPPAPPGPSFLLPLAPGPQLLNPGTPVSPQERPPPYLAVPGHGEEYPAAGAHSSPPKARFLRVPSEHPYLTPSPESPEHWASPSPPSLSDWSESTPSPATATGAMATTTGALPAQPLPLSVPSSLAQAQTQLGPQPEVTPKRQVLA

Row | SMILES | composite z-score [1] | composite z-score [2] | composite z-score [3] | composite z-score [4] | composite z-score [5] | composite z-score [6] | composite z-score [7] | z-score [8] | composite z-score [9] | composite z-score [10] | composite z-score [11] | z-score [12] | z-score [13] | z-score [14] | composite z-score [15] | z-score [16] | composite z-score [17] | composite z-score [18] | composite z-score [19] | composite z-score [20]
1 | CC(C)[C@@H](OCc1ccccc1)[C@H](C)C=NOC[C@@H](O)COCc1ccco1 | -0.457 | 0.84 | -0.251 | -0.416 | -1.08 | -0.417 | -0.569 | 0.887 (inactive) | -1.53 | -0.302 | -0.0832 | -1.64 (inactive) | -4.1 (inactive) | -1.15 (inactive) | -0.425 | 0.799 (inactive) | -0.364 | 0.0964 | -0.0957 | -0.357
2 | O=C1[C@H]2[C@H]3[C@H](O)[C@H](O)CC(=NOCc4ccccc4)[C@@H]3CC[C@H]2C(=O)N1c1ccc(F)cc1F | 1.17 | -0.0135 | -0.197 | 0.423 | 0.104 | -0.0591 | -0.646 | -0.738 (inactive) | 0.0704 | -0.236 | -0.755 | -1.94 (inactive) | -0.469 (inactive) | -0.996 (inactive) | 0.324 | -0.778 (inactive) | -0.205 | 0.358 | -0.283 | -0.125
3 | CCOC(=O)NN=C1C[C@@H](O)[C@@H](O)[C@@H]2[C@@H]3C(=O)N(C(C)(C)C)C(=O)[C@@H]3CC[C@H]12 | -0.306 | 0.367 | -0.163 | 0.255 | 0.444 | -0.135 | 0.603 | -0.848 (inactive) | 0.497 | 0.0401 | -0.247 | 0.438 (inactive) | 0.277 (inactive) | -0.397 (inactive) | -0.3 | 0.443 (inactive) | -0.101 | 0.708 | 0.235 | 0.039
4 | CO[C@H]1COC(=O)CCC[C@@H](C)[C@H](OC)COC(=O)[C@@H](C)NC(=O)CC=C[C@@H]1C | -0.467 | 2.11 | -0.235 | -0.0534 | -0.314 | -0.523 | -0.723 | 0.947 (inactive) | 0.0835 | -0.0994 | 1.4 | -0.994 (inactive) | -1.11 (inactive) | 0.0722 (inactive) | -1.7 | -0.597 (inactive) | -0.145 | 1.27 | 0.571 | 0.0115
5 | O=C1[C@H]2[C@H]3[C@H](O)[C@H](O)CC(=NOC[C@@H](O)COCc4ccco4)[C@H]3CC[C@H]2C(=O)N1Cc1ccccc1 | -0.414 | 1.33 | -0.21 | 0.17 | -0.224 | -0.346 | 0.299 | 0.272 (inactive) | -0.222 | -0.132 | 0.411 | -1.14 (inactive) | -1.05 (inactive) | -1.11 (inactive) | -1.71 | -0.518 (inactive) | -0.148 | 0.594 | -0.309 | -0.0973
6 | CCOC(=O)[C@H](CC(C)C)NC(=O)CCC1CC(OC(=O)NCc2cccc3ccccc23)CC2(CCCC(COC(=O)NCCCN3CCCC3=O)O2)O1 (stereo not given in full) | -0.494 | 0.129 | -0.131 | 0.208 | 0.755 | 0.466 | 0.953 | 1.74 (inactive) | 0.253 | -0.212 | 1.4 | -0.139 (inactive) | 0.409 (inactive) | -0.224 (inactive) | 1.68 | -0.165 (inactive) | -0.0998 | 0.822 | 1.12 | -0.0238
7 | CCOC(=O)CCN1C(=O)[C@H]2[C@H]3[C@H](O)[C@H](O)CC(=NOCC(C)C)[C@H]3CC[C@H]2C1=O | 0.185 | 0.0849 | -0.0232 | 0.125 | -0.131 | -0.312 | 0.176 | 0.813 (inactive) | 0.349 | -0.264 | -0.309 | 0.199 (inactive) | 0.307 (inactive) | 0.0797 (inactive) | 0.22 | 0.251 (inactive) | 0.096 | 0.109 | -0.0186 | -0.15
8 | CC(C)CON=C1C[C@@H](O)[C@@H](O)[C@@H]2[C@@H]3C(=O)N(Cc4ccc5c(c4)OCO5)C(=O)[C@@H]3CC[C@H]12 | -0.504 | -0.111 | -0.149 | 0.715 | 0.392 | 1.01 | 1 | -0.261 (inactive) | 0.0313 | -0.0645 | 1.31 | 0.306 (inactive) | 0.754 (inactive) | 0.329 (inactive) | 2.33 | 0.396 (inactive) | -0.2 | 1.38 | 0.846 | -0.0697
9 | Cc1cc2c(nc1C)CCCN2CC(O)CN1CCCc2nc(C)c(C)cc21 | 0.472 | 1.49 | 0.178 | 0.204 | 0.4 | 0.752 | 0.998 | -0.0397 (inactive) | 0.759 | 1.35 | 0.692 | 0.623 (inactive) | 0.73 (inactive) | -0.238 (inactive) | 1.89 | -0.605 (inactive) | 0.256 | 0.256 | 0.625 | -0.002
10 | CO[C@@H]1C=CCC(=O)N[C@@H](C)C(=O)OC[C@@H](OC)[C@H](C)CCCC(=O)OC[C@H]1C | -0.198 | 2.55 | -0.129 | 0.361 | 0.0208 | -0.677 | -0.951 | 0.313 (inactive) | -0.331 | 0.176 | 1.44 | -0.465 (inactive) | -0.111 (inactive) | -1.17 (inactive) | -2.13 | 0.976 (inactive) | -0.153 | 1.91 | -1.04 | -0.0485
